In PubChem BioAssay (Tox21) one finds Potency, activity, negative = inhibition and activity change, negative = inhibition data, which are given here for 60 compounds.

SMILES strings stand for the structures. Results filed as inconclusive are left out. More than one record can exist for a structure, and the calls need not agree. The source made the active and inactive calls. Calls come from the whole dose curve.

For test [1], the target named is Acetylcholinesterase (Homo sapiens) (UniProt P22303). Nature of the test: Acetylcholinesterase (AChE) small molecule antagonists: colormetric cell-based qHTS assay (AID 1347395). Note: nearly all actives have a fitted effect of over 30% in size. In a few lines:
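SH-SY5Y cells attached overnight, exposed to compound 30 min at 37 C, then given DTNB/acetylthiocholine; after 90 min at 37 C, colorimetric thiocholine read gives cellular AChE activity.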

Test [2] shares this target. The experiment in a line: Acetylcholinesterase (AChE) small molecule antagonists: enzyme-based qHTS assay (AID 1347397). Note: nearly all actives have a fitted effect of over 55% in size. Note: potency is the fitted concentration of half-maximal effect. To be noted: Potency: AChE enzyme activity inhibition; outcome: AChE enzyme activity inhibition. In a few lines: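 rhAChE 50 mU/mL (dispensed) + cpd or DMSO, 30 min RT; add DTNB/acetylthiocholine cocktail, 10 min RT; colorimetric thiocholine readout. qHTS, 1536-well format.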

For test [3] the target is unchanged. The experiment in a line: Acetylcholinesterase (AChE) small molecule antagonists: fluorescence cell-based qHTS assay (AID 1347398). Note: nearly all actives have a fitted effect of over 50% in size. Note: potency is the fitted concentration of half-maximal effect. To be noted: Potency: AChE activity; outcome: AChE activity. The procedure, abridged:
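Read-out is Thiolite Green fluorescence at Ex/Em = 490/520 nm, formed by reaction with thiocholine released when cellular AChE in SH-SY5Y cells hydrolyzes acetylthiocholine. Compounds were preincubated 30 min at 37 C before substrate.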
A general note: Quantitative high-throughput screening tests each substance at several concentrations.

Test [4] has the same target. Nature of the test: Acetylcholinesterase (AChE) small molecule antagonists: enzyme-based qHTS assay with human liver microsomes (AID 1347399). Note: nearly all actives have a fitted effect of over 60% in size. The settings on record: Potency: qHTS inhibition; outcome: qHTS inhibition. The procedure, abridged:
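Recombinant human AChE (50 mU/mL in the enzyme mix) and human liver microsomes (0.25 mg/mL final) were preincubated with compound and NADPH (0.25 mg/mL final) for 30 min at 37 C. Acetylthiocholine/DTNB was then added; thiocholine was read colorimetrically after 10 min at room temperature.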
% is set by controls: 0 for no effect and ±100 for the full control effect.

Acetylcholinesterase (Homo sapiens), sequence (P22303 whole entry, looked up): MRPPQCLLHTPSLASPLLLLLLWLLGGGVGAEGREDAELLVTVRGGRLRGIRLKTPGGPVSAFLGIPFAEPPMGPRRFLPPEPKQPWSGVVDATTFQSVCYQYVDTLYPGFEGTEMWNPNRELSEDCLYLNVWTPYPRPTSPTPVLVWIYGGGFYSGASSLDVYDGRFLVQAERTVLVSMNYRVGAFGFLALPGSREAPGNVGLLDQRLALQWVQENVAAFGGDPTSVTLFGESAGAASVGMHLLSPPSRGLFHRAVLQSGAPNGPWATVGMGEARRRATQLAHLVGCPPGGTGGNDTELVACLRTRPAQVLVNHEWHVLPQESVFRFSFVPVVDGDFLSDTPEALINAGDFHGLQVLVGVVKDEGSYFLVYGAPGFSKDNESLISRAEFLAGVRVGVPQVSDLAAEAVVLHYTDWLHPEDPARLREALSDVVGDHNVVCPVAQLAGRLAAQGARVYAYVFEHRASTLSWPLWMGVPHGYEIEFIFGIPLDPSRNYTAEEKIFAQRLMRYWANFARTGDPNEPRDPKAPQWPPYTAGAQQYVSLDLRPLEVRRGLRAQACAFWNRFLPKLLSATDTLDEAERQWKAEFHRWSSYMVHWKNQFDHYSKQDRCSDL

For `CCc1ccc(Br)cc1`, the Potency result in test [1], in test [2], in test [3] and in test [4] was “inactive” each time.
As for `Cc1ncsc1CCO`, the Potency result in test [1], in test [2], in test [3] and in test [4] was “inactive” throughout.
On to `Cc1ccc(C(=O)c2ccc(CC(=O)O)n2C)cc1`, for which the Potency entry in test [1], in test [2], in test [3] and in test [4] was “inactive” each time.
For `CC(C)=CCO`, the Potency entry in test [1], in test [2], in test [3] and in test [4] was “inactive” in each case.
`Cc1cc(O)c2c(c1)C(=O)c1cccc(O)c1C2=O`: the Potency result in test [1], in test [2], in test [3] and in test [4] was “inactive” throughout.
For `CC[C@H](C)C(=O)O[C@H]1C[C@@H](C)C=C2C=C[C@H](C)[C@H](CC[C@@H]3C[C@@H](O)CC(=O)O3)[C@H]21`, the Potency result in test [1], in test [2], in test [3] and in test [4] was “inactive” each time.
On to `O=C(OCCCCCOC(=O)c1ccccc1)c1ccccc1`, for which the Potency result in test [1], in test [2], in test [3] and in test [4] was “inactive” throughout.
Consider `C=CCCCCCCCCOC(C)=O`, for which the Potency result in test [1], in test [2], in test [3] and in test [4] was “inactive” in each case.
As to `CCN(Cc1c(F)cccc1Cl)c1c([N+](=O)[O-])cc(C(F)(F)F)cc1[N+](=O)[O-]`, the Potency entry in test [1], in test [2], in test [3] and in test [4] was “inactive” in each case.
Take `CC(C)C/C=C(\C=O)c1ccccc1`: the Potency entry in test [1], in test [2], in test [3] and in test [4] was “inactive” in each case.
Consider `CC1=NN(c2ccccc2)C(=O)C1`, for which the Potency result in test [1] and in test [4] was “inactive” throughout. The Potency was 35.8 µM (active) and inactive in test [2]; 5.06 µM (active) and inactive in test [3].
On to `Cc1ccccc1OCC1CO1` (stereo not given), for which the Potency result in test [1], in test [2], in test [3] and in test [4] was “inactive” throughout.
`OCCc1ccccn1`: the Potency result in test [1], in test [2], in test [3] and in test [4] was “inactive” in each case.
Consider `CC(=O)OCc1ccco1`, for which the Potency result in test [1], in test [2], in test [3] and in test [4] was “inactive” each time.
Turning to `Cc1ncc([N+](=O)[O-])n1CCO`, the Potency result in test [1], in test [2], in test [3] and in test [4] was “inactive” each time.
As for `COc1cc(C(=O)N2CCOCC2)cc(OC)c1OC`, the Potency entry in test [1], in test [2], in test [3] and in test [4] was “inactive” in each case.
On to `CC(C)COC(=O)c1ccccc1O`, for which the Potency entry in test [1], in test [2], in test [3] and in test [4] was “inactive” throughout.
Take `CCc1oc2ccccc2c1C(=O)c1cc(Br)c(O)c(Br)c1`: the Potency result in test [1], in test [2], in test [3] and in test [4] was “inactive” each time.
In the case of `OCC(CO)(CO)CO`, the Potency entry in test [1], in test [2], in test [3] and in test [4] was “inactive” each time.
For the compound `CCCCCCS`, the Potency entry in test [1], in test [2], in test [3] and in test [4] was “inactive” each time.
Regarding `CCn1cc(C(=O)O)c(=O)c2cc(F)c(N3CCNCC3)cc21`, the Potency result in test [1], in test [2], in test [3] and in test [4] was “inactive” throughout.
As for `CC1(C)[C@@H](O[C@H]2O[C@H](C(=O)O)[C@@H](O)[C@H](O)[C@H]2O[C@@H]2O[C@H](C(=O)O)[C@@H](O)[C@H](O)[C@H]2O)CC[C@]2(C)[C@H]3C(=O)C=C4[C@@H]5C[C@@](C)(C(=O)O)CC[C@]5(C)CC[C@@]4(C)[C@]3(C)CC[C@@H]12`, the Potency entry in test [1], in test [2], in test [3] and in test [4] was “inactive” in each case.
Regarding `Fc1ccccc1-c1ccccc1`, the Potency result in test [1], in test [2], in test [3] and in test [4] was “inactive” each time.
On to `CC(N)C12CC3CC(CC(C3)C1)C2` (stereo not given), for which the Potency entry in test [1], in test [2], in test [3] and in test [4] was “inactive” throughout.
In the case of `CCC(C)c1cc(C(C)(C)C)c(O)c(C(C)(C)C)c1` (stereo not given), the Potency entry in test [1], in test [2], in test [3] and in test [4] was “inactive” each time.
For the compound `CC(C)c1cc2c(cc1S(=O)(=O)O)[C@@]1(C)CCC[C@@](C)(C(=O)O)[C@@H]1CC2`, the Potency entry in test [1], in test [2], in test [3] and in test [4] was “inactive” in each case.
On to `CCc1occc(=O)c1O`, for which the Potency result in test [1], in test [2], in test [3] and in test [4] was “inactive” in each case.
Take `ClCCOCCOCCCl`: the Potency result in test [1], in test [2], in test [3] and in test [4] was “inactive” each time.
As to `O=C1[C@H](CC[C@H](O)c2ccc(F)cc2)[C@@H](c2ccc(O)cc2)N1c1ccc(F)cc1`, the Potency result in test [1], in test [2], in test [3] and in test [4] was “inactive” in each case.
On to `N#Cc1ccccc1O`, for which the Potency result in test [1], in test [2], in test [3] and in test [4] was “inactive” each time.
As for `C1CSCCS1`, the Potency result in test [1], in test [2], in test [3] and in test [4] was “inactive” throughout.
As to `CCOB(OCC)OCC`, the Potency entry in test [1], in test [2], in test [3] and in test [4] was “inactive” in each case.
With `CCSC(=O)N(CC(C)C)CC(C)C`, the Potency result in test [1], in test [2], in test [3] and in test [4] was “inactive” in each case.
Turning to `C/C(CC(C)C)=N\O`, the Potency entry in test [1], in test [2], in test [3] and in test [4] was “inactive” throughout.
In the case of `C=CCOC(=O)c1ccc(C(=O)OCC=C)c(C(=O)OCC=C)c1`, the Potency entry in test [1], in test [2], in test [3] and in test [4] was “inactive” each time.
In the case of `CCCN(CCC)S(=O)(=O)c1ccc(C(=O)O)cc1`, the Potency entry in test [1], in test [2], in test [3] and in test [4] was “inactive” each time.
In the case of `CN1Cc2cc(C(=O)N3CCC(C4CCNCC4)CC3)ccc2N[C@@H](CC(=O)O)C1=O`, the Potency entry in test [1], in test [2], in test [3] and in test [4] was “inactive” throughout.
In the case of `O=C(O)CCC(=O)O`, the Potency entry in test [1], in test [2], in test [3] and in test [4] was “inactive” throughout.
On to `CN1CCN(C2=Nc3cc(F)ccc3Cc3ccccc32)CC1`, for which the Potency entry in test [1], in test [2], in test [3] and in test [4] was “inactive” in each case.
In the case of `c1ccc2scnc2c1`, the Potency result in test [1], in test [2], in test [3] and in test [4] was “inactive” each time.
Consider `CC(CO)c1ccccc1` (stereo not given), for which the Potency result in test [1], in test [2], in test [3] and in test [4] was “inactive” each time.
Consider `CCOCCO`, for which the Potency entry in test [1], in test [2], in test [3] and in test [4] was “inactive” in each case.
Turning to `Clc1ccc(Nc2nnc(Cc3ccncc3)c3ccccc23)cc1`, the Potency entry in test [1], in test [2], in test [3] and in test [4] was “inactive” each time.
For `CCn1cc(C(=O)O)c(=O)c2cc(F)c(N3CCN(C)CC3)cc21`, the activity, negative = inhibition in test [1] is 2.04% [at 23.6 µM] (inactive). For the same compound, the activity change, negative = inhibition in test [2] is -0.504% [at 23.6 µM] (inactive); in test [3] it was 2.98% [at 23.8 µM] (inactive); in test [4] it was -0.336% [at 23.6 µM] (inactive).
Take `Nc1cc([N+](=O)[O-])cc(Cl)c1O`: the Potency result in test [1], in test [2], in test [3] and in test [4] was “inactive” throughout.
For the compound `CC(=O)c1nccs1`, the Potency entry in test [1], in test [2], in test [3] and in test [4] was “inactive” in each case.
For `Cc1occc1S`, the Potency entry in test [1], in test [2], in test [3] and in test [4] was “inactive” in each case.
Take `Oc1ccc(/C=C/c2cc(O)cc(O)c2)cc1`: the Potency result in test [1], in test [2], in test [3] and in test [4] was “inactive” in each case.
Take `CCC(=O)OC(=O)CC`: the Potency entry in test [1], in test [2], in test [3] and in test [4] was “inactive” in each case.
Turning to `O=C1C(c2[nH]c3ccccc3c2O)=Nc2ccccc21`, the Potency result in test [1], in test [2], in test [3] and in test [4] was “inactive” throughout.
Regarding `CCCCCCCCCC/C=C/C#N`, the Potency entry in test [1], in test [2], in test [3] and in test [4] was “inactive” each time.
Consider `CCCCOC(=O)[C@H](C)O`, for which the Potency result in test [1], in test [2], in test [3] and in test [4] was “inactive” throughout.
As for `NC(CSCC(=O)O)C(=O)O` (stereo not given), the Potency entry in test [1], in test [2], in test [3] and in test [4] was “inactive” each time.
Regarding `Cc1cccc(C)c1C`, the Potency result in test [1], in test [2], in test [3] and in test [4] was “inactive” throughout.
On to `O=S(=O)(O)c1cc(S(=O)(=O)O)c2c(N=Nc3ccccc3)c(O)ccc2c1`, for which the Potency entry in test [1], in test [2], in test [3] and in test [4] was “inactive” each time.
With `CC(C)C(=O)C(C)C`, the Potency entry in test [1], in test [2], in test [3] and in test [4] was “inactive” throughout.
Turning to `CCCCCCCCCCC1CO1` (stereo not given), the Potency result in test [1], in test [2], in test [3] and in test [4] was “inactive” in each case.
On to `CCCCC1C(=O)N(c2ccccc2)N(c2ccccc2)C1=O`, for which the Potency entry in test [1], in test [2], in test [3] and in test [4] was “inactive” each time.
In the case of `CCCc1nc2c(C)cc(-c3nc4ccccc4n3C)cc2n1Cc1ccc(-c2ccccc2C(=O)O)cc1`, the Potency entry in test [1], in test [2], in test [3] and in test [4] was “inactive” each time.
On to `CC(C)CCCCCCN`, for which the Potency result in test [1], in test [2], in test [3] and in test [4] was “inactive” each time.
